CCT modulator: changes cytosolic chaperonin activity | purified chaperonin ATPase assay, HTRF ADP detection, 30 min | activity change, % (no concentration beside the values), hits read low | 360,000 compounds, 0.3% hits; in the data active means activity change below about -30%; further: on the % scale 0 is the no-effect control and ±100 the full control effect
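TRiC (40 or 20 nM final, by batch activity) in 30 mM Tris pH 7.4, 100 mM KCl, 5 mM MgCl2, 1 mM DTT was treated with compound at 76 uM single dose, then 10 uM ATP, 30 min at 37 °C. ADP was read by HTRF Transcreener.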
Akt phos inh: Akt phosphorylation inhibition | Neuro2A IGF-stimulated pAkt S473 HTRF, 20 min; stronger effect = lower value | activity change, % for hits at 50 µM | 360,000 compounds, 0.32% hits | AID 651550; in the data active means activity change below about -80%; further: on the % scale 0 is the no-effect control and ±100 the full control effect
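Neuro2A cells in DMEM with 0.5% FBS, overnight at 37 deg C, given compound at single 50 µM final, then IGF (6 nM final) for 20 min at 37 deg C. Lysed; phospho-Akt Ser473 by HTRF after 24 h, 665/615 ratio.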
Glioma ERSR ind: ER stress response induction in glioma; 420,000 compounds, 0.02% hits; U87-MG GRP78 promoter luciferase reporter, 16 h; Potency, µM, inactives show at the top dose activation, hits mostly activators; further: potency means the concentration at half of the fitted maximal effect; series mostly up to about 76 µM; % of control where 0% means no effect; nearly all actives have a fitted effect of over 35% in size
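ERSR induction read as luciferase luminescence (Bright-Glo, 10 min at room temperature) in stably transfected human U87-MG glioma cells exposed to compounds for 16 h, using GRP78 as sensor.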
GLS inh: inhibitors of human glutaminase (GLS); GLS enzymatic activity, qHTS titration; 410,000 compounds, 0.21% hits; AID 624170; Potency, µM (highest dose often 45.5 µM), for the others: top-dose activity change, negative = inhibition, most hits filed as inhibitors; further: potency means the concentration at half of the fitted maximal effect; on the % scale 0 is the no-effect control and ±100 the full control effect
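Read-out is an Amplex red fluorescence increase coupled through glutamate oxidase and HRP, measured before and after 30 min room-temperature incubation. hKGA is in 45 mM KH2PO4 (pH 8.2) with 0.02% Tween-20; glutamine added as 1mM solution.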
IDH1 R132H inh: inhibitors of human mutant IDH1 R132H; Potency, µM (highest dose often 76.6 µM), without a hit: top-dose activity change, negative = inhibition, most hits filed as inhibitors; AID 602179; O75874; 390,000 compounds, 0.093% hits; IDH1-R132H enzyme, NADPH consumption, diaphorase/resazurin fluorescence; further: potency means the concentration at half of the fitted maximal effect; on the % scale 0 is the no-effect control and ±100 the full control effect; nearly all actives have a fitted effect of over 65% in size
Target sequence (O75874 whole entry R132H, stated change not applied): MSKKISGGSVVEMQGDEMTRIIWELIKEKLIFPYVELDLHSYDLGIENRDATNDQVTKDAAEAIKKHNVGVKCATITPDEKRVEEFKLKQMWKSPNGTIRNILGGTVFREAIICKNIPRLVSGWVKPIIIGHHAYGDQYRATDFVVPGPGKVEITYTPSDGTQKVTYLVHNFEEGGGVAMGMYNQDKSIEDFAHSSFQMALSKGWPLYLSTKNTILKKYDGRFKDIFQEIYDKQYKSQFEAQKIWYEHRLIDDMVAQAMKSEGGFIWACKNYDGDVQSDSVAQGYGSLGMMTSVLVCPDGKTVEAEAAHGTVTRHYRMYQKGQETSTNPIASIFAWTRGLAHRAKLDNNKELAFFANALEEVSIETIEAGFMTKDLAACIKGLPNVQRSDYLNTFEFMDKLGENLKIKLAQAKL
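IDH1-R132H (0.5 ug/mL) preincubated 30 min with compound, then NADPH (0.016 mM) and alpha-KG (2 mM) added; 80 min at RT, pH 7.5. Remaining NADPH coupled via diaphorase/resazurin to fluorescence (540/590 nm); concentration-response curves normalized to no-enzyme control.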
MmCpn inh: inhibitors of Methanococcus maripaludis chaperonin TRiC (MmCpn) | purified Mm-Cpn ATPase, ADP Transcreener TR-FRET | Potency, µM (doses to about 76.9 µM), for inactives: at the highest dose activity, negative = inhibition, usual class: inhibitors | 330,000 compounds, 0.031% hits; further: potency means the concentration at half of the fitted maximal effect; on the % scale 0 is the no-effect control and ±100 the full control effect; nearly all actives have a fitted effect of over 80% in size
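Quantitative HTS used 25 nM Mm-CPN and 10 uM ATP in magnesium/KCl Tris buffer, pH 7.4, with 1 mM DTT. Hydrolysis ran 30 min at 37°C; ADP was read by HTRF.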
* marks the source's active call; other numbers are inactive results; i = inactive; x = no result shown; ! = not confirmed by another sample. Shown are actives, neighbours in structure and some others; about 0.85% of the full set was active somewhere. Unless noted, the call rests on the fitted dose curve; in most records, active means well fitted curve in the direction sought with a large enough effect; inconclusive means small, poorly fitted or top-dose-only effect, or another doubt; inactive means no such curve, though single readings can be large; an effect the other way counts as inactive or inconclusive.

SMILES	CCT modulator	Akt phos inh	Glioma ERSR ind	GLS inh	IDH1 R132H inh	MmCpn inh
S=c1[nH]nc(-c2ccco2)n1/N=C/C=C/c1ccco1	1.9	i	-3.1%	-19.9%	2.5%	-0.8%
C[c-]1[c-](C)[c-](C)[c-](C)[c-]1C.[Fe].c1cc2nccc(N3CCCC3)[c-]2c1 (configuration not stated)	-3.7	i	-4.3%	12.6µM*!	-8.2%	-1.0%
c1coc(-c2ccc3nncn3c2)c1	-3.5	i	-4.1%	6.31µM*	x	x
CC(C)(CNC(=O)c1cnn(-c2ncc3c(n2)-c2ccccc2CC3)c1C1CC1)N1CCOCC1	x	x	-4.0%	x	x	x
O=C(O)CSc1nnc(CNc2ccc(Cl)cc2)n1Cc1ccccc1	-1.6	-112.8%*	0.0%	53.5%	3.4%	-0.5%
CC(C)(C)OC(=O)N[C@H](Cc1ccccc1)C(=O)N1CCC[C@@H]1C(=O)O	-0.4	i	-3.2%	-0.4%	-1.6%	1.9%
COc1ccc(-c2sc3ccc(N4CCOCC4)cc3c2-c2ccc(O)cc2)cc1	0.8	i	-2.8%	2.8%	15.3%	0.2%
Cc1nnc(NC(=O)CSc2nc3ccccc3o2)s1	-0.2	i	-0.2%	2.4%	3.1%	-0.1%
COc1cc(/C=C(\C#N)c2[nH]nc(N)c2C#N)cc(OC)c1O	0.0	i	-0.1%	10µM*	-15.1%	-0.6%
Cc1cccc(NCCNc2cccc(C)c2)c1	-0.9	-104.1%*	2.7%	-19.9%	5.0%	0.8%
COc1ccc(CCNC(=O)CN2C(=O)C3(OCCCO3)c3ccccc32)cc1OC	0.0	-90.5%*	-2.5%	-2.8%	-0.5%	-0.4%
O=C(CCNC(=O)Cn1cnc2ccccc2c1=O)NCC1CCCO1 (configuration not stated)	-7.0	i	-5.7%	-19.9%	0.9%	0.9%
CC(C)(C)C1=Nn2c(nnc2-c2ccccn2)SC1	1.0	-110.9%*	1.1%	-9.9%	0.3%	-2.9%
Cc1c(O)cc2c(c1O)C(=O)CC(c1ccccc1)O2 (configuration not stated)	2.0	i	28.2µM*	0.9%	3.4%	0.9%
O=C1CCCN1CCCNC(=S)Nc1ccccc1	-2.5	i	-2.9%	-12.3%	3.7%	3.5%
Cc1cc(-c2ccnc(-n3ncc(C(=O)N(C)CC(O)c4ccccc4)c3C)n2)c(C)s1 (configuration not stated)	x	x	3.0%	x	x	x
COc1ccc(N2C(N)=NC(N)=NC23CCCC3)cc1	-0.8	-105.6%*	-7.7%	1.0%	1.0%	0.3%
Cc1ncc2c(c1CNC(=O)c1ccc3c(c1)OCO3)CCN(C(=O)c1cn3ccccc3n1)C2	x	x	-5.1%	x	x	x
NC(=O)COc1ccc(C(=O)/C=C2/C(=O)Nc3ccccc32)cc1	-18.7	i	-12.3%	9.2%	3.1%	-0.7%
O=C(C1CCC(CNc2nc(=S)[nH]c3ccccc23)CC1)N1CCN(c2ccc(F)cc2)CC1 (configuration not stated)	-36.0*	i	-3.1%	-15.6%	-8.1%	-6.5%
COC(=O)Nc1nc(C)c(C(=O)N(C)C)s1	-0.8	-126.5%*	2.2%	1.2%	1.4%	-0.5%
Cc1ccc(CN2CCC(C3(c4ccccn4)NC(=O)N(CC4CCCO4)C3=O)CC2)cc1C (configuration not stated)	x	x	-2.8%	x	x	x
CCN1CCCC1CNCc1cc2c(OC)c(OC)c(OC)cc2nc1N(C)C (configuration not stated)	x	x	0.1%	x	x	x
CO[C@@H]1[C@@H](OC2OC(C)C(OC3CC(C)(O)C(O)C(C)O3)C(N(C)C)C2O)[C@@H](CC=O)C[C@@H](C)[C@@H](OC2CCC(N(C)C)C(C)O2)/C=C/C=C/C[C@@H](C)OC(=O)C[C@H]1OC(C)=O (some centres not stated)	x	x	-2.7%	14.1%	x	x
O=c1c2ccccc2[nH]c2ccc(O)cc12	-10.2	i	1.7%	5.01µM*	2.4%	-8.1%
COC(=O)CSc1nnc(-c2ccc(NS(=O)(=O)c3ccccc3)cc2)o1	0.7	-110.8%*	-16.4%	9.4%	2.6%	-1.0%

Assay outcomes deposited in PubChem by National Center for Advancing Translational Sciences (NCATS).
